Among the data in the supplement of paper PMC6555819 are PBM binding z-score values, retold here.

The first experiment relates to LXRb:RXRa (NR concentration 270 nM, RXRa partner concentration 90 nM). Briefly: PBM binding z-score (relative to random genomic background probes); higher = stronger binding; sequences stand for … in GC…GCGATTGACAGCGTAGAATGAAGG
In outline:
(§1)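 Ligand-free nuclear receptor dimers were applied to custom Agilent 4×180K protein-binding microarrays whose double-stranded probes carried direct-repeat seeds, single-nucleotide variants, half-site ablations and random human genomic background sequences in 34-nt variable regions. Incubation lasted 1 h. Binding z-scores were computed against the random background probes from regression-normalized fluorescence.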
Sequence CCTAGCAGGCCAGTCTGGGTCACTCAAGGCTTGA gave a PBM binding z-score of 0.487.

For GCTCGGAGGACAAGGTCCGAGCTTTGTCCGTAGA, the PBM binding z-score was -1.07.

For AGAATGATGTTACCAAAGATCAGGGAAACGCTTG, the PBM binding z-score is -0.18.

ACTATTAGTTGAGACGAGGGCAACCCATAGGTTG yielded a PBM binding z-score of 0.0689.

The sequence CGTCCAGGGTCAAAGGTCAGTGAAGAGATGACGG returned a PBM binding z-score of 6.18.

Consider AGACAAAGTTCACTAGGTAACGTAAGATTCAGCT, for which the PBM binding z-score is 3.12.

In the case of GCGACTGGGGCAAAGCAGCTTACCATAAGGTTGG, the PBM binding z-score was -0.42.

CCTAACGGGTCAAGGTTATAGCACGGGTGGTACG had a PBM binding z-score of 2.46.

Consider CTCGAAAGGTCTTGCTCAGGTGAGTATACCAAAC, for which the PBM binding z-score was 0.506.

CAAACTAGGTCACAGATGTCAAAGTCCGTGCGTA yielded a PBM binding z-score of 2.81.

In turn, TCGGGTAGGTTAGGGGCATTCAGAATGGCGTCGA yielded a PBM binding z-score of 2.21.

CAAACTAGGTCAAGAGGTCAACGTCCGCTTCCCG yielded a PBM binding z-score of 5.27.

The sequence CCTATTAGTTGACTATAAGGGCAACCGAAGCTCG displayed a PBM binding z-score of 0.294.

In turn, ATCGAGAGGTCGTGAGGTGAGTATACAGAAAGGC registered a PBM binding z-score of 2.25.

In the case of GGAACGAGGGCAAGTTGATACCAGAGTTTGATGG, the PBM binding z-score came to 0.373.

Sequence ATCTCTAGGTAACCAAGTTGAGTGAATGCCGAAC gave a PBM binding z-score of 0.0776.

With ATTACAGGGTCACTAGGCCAGAGTAGGTACGAAT, the PBM binding z-score was found to be 3.59.

Take GCAAGCAGGCCATTTGGGTCACTCAATGACGGGC: the PBM binding z-score was -0.137.

Consider CGTCAAAGTTTAACTAAGGTAACGTAAAGCACGC, for which the PBM binding z-score amounted to 0.825.

Take AGTAGCAGGCCAAGTTTGGGTCACTCAAACAAAG: the PBM binding z-score was 0.549.

The sequence ATATGTAGGCTAGCTGGGGTCATTCAGACTAGGC displayed a PBM binding z-score of 3.49.

Sequence ATCTCTAGGTAAAAGTTCAGTGATTCCCGAGGAT yielded a PBM binding z-score of 0.613.

In turn, GGAACGAGAGCAAGTTGATAGCAGAGTTTGATGG came in with a PBM binding z-score of -0.852.

TAGCCTAGGTGAGATCGGGCCAGTATACGCTATA gave a PBM binding z-score of -0.901.

The sequence CAAACTATGTCACAGAGGTCAAAGTCCGTGCGTA showed a PBM binding z-score of 5.11.

On to TCTTGTAGATCAGCAGGTTAAGAAAGCTGGCCAA, for which the PBM binding z-score amounted to 0.167.

Take TCTAGTGGGTCACGGAGGTCACACACGACGGGTA: the PBM binding z-score is 4.62.

Sequence CCTACTGGGCCATTCAGAGGTCATTTATCATATG registered a PBM binding z-score of 4.14.

The sequence TTACCAAGGTGAGGGTCGTTGATCCCTCTGTAGA returned a PBM binding z-score of 0.915.

ACCGAAAGGTCGAAGGTGAGTATACCCACCCGAA registered a PBM binding z-score of 2.87.

For the sequence TTACCAAGGTGCAGGTCGTTGATCCCTCTGTAGA, the PBM binding z-score came to 0.819.

In turn, GCTAGTTGGTCAGTAAAAGGTCACACAACGGTCG yielded a PBM binding z-score of 4.15.

In turn, AATACAGGGTCATCCTAGGCCAGAGTACGCACAG yielded a PBM binding z-score of 5.25.

As for TTACCAAGGTGAAGGTGGTTGATCCCTCTGTAGA, the PBM binding z-score came out at 0.0076.

ACTCGGAGGACAAAGATCAGAGCTACGCCAGTGA showed a PBM binding z-score of -0.616.

The sequence TCTGCTAGTTCAGTTGGTCAGCTAACGAGCTGCC displayed a PBM binding z-score of -0.52.

GCGACTGGGGCATTAGCAGGTTACCATAACTTAA: the PBM binding z-score turned out to be 0.936.

GCGACTGGGGCAAAGCAGGATACCATAAGGTTGG yielded a PBM binding z-score of -0.347.

GCGACTGGGGCAAAGCAGGTGACCATAAGGTTGG came in with a PBM binding z-score of -0.574.

In turn, GCGACTGGGGCAAAGCAGGTTACCAAAAGGTTGG registered a PBM binding z-score of 0.19.

The next experiment concerns LXRb homodimer (NR concentration 270 nM). The experiment is described as above. In outline:
as §1
CCTAGCAGGCCAGTCTGGGTCACTCAAGGCTTGA showed a PBM binding z-score of -1.44.

In turn, GCTCGGAGGACAAGGTCCGAGCTTTGTCCGTAGA gave a PBM binding z-score of -1.61.

Regarding AGAATGATGTTACCAAAGATCAGGGAAACGCTTG, the PBM binding z-score was -0.38.

Sequence ACTATTAGTTGAGACGAGGGCAACCCATAGGTTG came in with a PBM binding z-score of 0.34.

For CGTCCAGGGTCAAAGGTCAGTGAAGAGATGACGG, the PBM binding z-score stood at 0.58.

AGACAAAGTTCACTAGGTAACGTAAGATTCAGCT had a PBM binding z-score of 1.08.

In turn, GCGACTGGGGCAAAGCAGCTTACCATAAGGTTGG returned a PBM binding z-score of -1.09.

Sequence CCTAACGGGTCAAGGTTATAGCACGGGTGGTACG came in with a PBM binding z-score of 0.225.

CTCGAAAGGTCTTGCTCAGGTGAGTATACCAAAC displayed a PBM binding z-score of -0.158.

As for CAAACTAGGTCACAGATGTCAAAGTCCGTGCGTA, the PBM binding z-score turned out to be 0.443.

TCGGGTAGGTTAGGGGCATTCAGAATGGCGTCGA returned a PBM binding z-score of 1.8.

In the case of CAAACTAGGTCAAGAGGTCAACGTCCGCTTCCCG, the PBM binding z-score turned out to be 1.55.

In the case of CCTATTAGTTGACTATAAGGGCAACCGAAGCTCG, the PBM binding z-score was 0.219.

ATCGAGAGGTCGTGAGGTGAGTATACAGAAAGGC showed a PBM binding z-score of 0.0713.

In turn, GGAACGAGGGCAAGTTGATACCAGAGTTTGATGG gave a PBM binding z-score of 0.0862.

ATCTCTAGGTAACCAAGTTGAGTGAATGCCGAAC: the PBM binding z-score is 0.391.

With ATTACAGGGTCACTAGGCCAGAGTAGGTACGAAT, the PBM binding z-score was determined as 1.62.

The sequence GCAAGCAGGCCATTTGGGTCACTCAATGACGGGC gave a PBM binding z-score of -0.801.

For the sequence CGTCAAAGTTTAACTAAGGTAACGTAAAGCACGC, the PBM binding z-score turned out to be 0.249.

AGTAGCAGGCCAAGTTTGGGTCACTCAAACAAAG came in with a PBM binding z-score of -0.802.

In the case of ATATGTAGGCTAGCTGGGGTCATTCAGACTAGGC, the PBM binding z-score is -0.151.

In turn, ATCTCTAGGTAAAAGTTCAGTGATTCCCGAGGAT returned a PBM binding z-score of 0.691.

As for GGAACGAGAGCAAGTTGATAGCAGAGTTTGATGG, the PBM binding z-score was -1.03.

As to TAGCCTAGGTGAGATCGGGCCAGTATACGCTATA, the PBM binding z-score is -0.702.

Consider CAAACTATGTCACAGAGGTCAAAGTCCGTGCGTA, for which the PBM binding z-score amounted to 2.14.

Sequence TCTTGTAGATCAGCAGGTTAAGAAAGCTGGCCAA had a PBM binding z-score of -0.4.

In turn, TCTAGTGGGTCACGGAGGTCACACACGACGGGTA returned a PBM binding z-score of 0.568.

As to CCTACTGGGCCATTCAGAGGTCATTTATCATATG, the PBM binding z-score worked out at 1.15.

The sequence TTACCAAGGTGAGGGTCGTTGATCCCTCTGTAGA showed a PBM binding z-score of -0.774.

For the sequence ACCGAAAGGTCGAAGGTGAGTATACCCACCCGAA, the PBM binding z-score is 0.185.

For TTACCAAGGTGCAGGTCGTTGATCCCTCTGTAGA, the PBM binding z-score is -0.626.

Sequence GCTAGTTGGTCAGTAAAAGGTCACACAACGGTCG had a PBM binding z-score of 0.685.

Regarding AATACAGGGTCATCCTAGGCCAGAGTACGCACAG, the PBM binding z-score was 1.72.

Regarding TTACCAAGGTGAAGGTGGTTGATCCCTCTGTAGA, the PBM binding z-score is -0.769.

ACTCGGAGGACAAAGATCAGAGCTACGCCAGTGA: the PBM binding z-score was -0.443.

Turning to TCTGCTAGTTCAGTTGGTCAGCTAACGAGCTGCC, the PBM binding z-score was determined as 0.193.

As for GCGACTGGGGCATTAGCAGGTTACCATAACTTAA, the PBM binding z-score was -0.458.

As to GCGACTGGGGCAAAGCAGGATACCATAAGGTTGG, the PBM binding z-score was -0.952.

GCGACTGGGGCAAAGCAGGTGACCATAAGGTTGG: the PBM binding z-score is -1.48.

On to GCGACTGGGGCAAAGCAGGTTACCAAAAGGTTGG, for which the PBM binding z-score was -1.32.
